Inconclusive results are not listed. Where a call stands in place of a potency, no number is given. The source made the active and inactive calls. Calls come from the whole dose curve; as a rule, active = well fitted activation curve with a large enough effect in the repeat runs; inconclusive = weak or mixed curves; inactive = no such curve, though single readings can be large or run the other way.
Assay: qHTS assay to identify small molecule agonists of the estrogen related receptor signaling pathway with the pleiotropic PPARgamma coactivator (PGC) (AID 1224823)
Settings: ERR/PGC reporter cell line, luciferase agonist mode; series mostly up to 46.1 µM
Text: National Center for Advancing Translational Sciences [NCATS]
NIH Chemical Genomics Center [NCGC]
U.S. Environmental Protection Agency [EPA]
National Institutes of Environmental Health Sciences [NIEHS]
National Toxicology Program [NTP]
Estrogen related receptors (ERRs), the first orphan nuclear receptors discovered, play an important role in the control of cellular energy metabolism. ERRs are required for high-energy production in response to the environmental challenges. The pleiotropic PPARgamma coactivator (PGC) is a major partner of ERR and a key regulator in energy homeostasis. Together they have been implicated in the etiology of metabolic disorders such as Type 2 diabetes and metabolic syndrome. ERR-alpha was also identified as an adverse marker for breast cancer progression; ERR-alpha-positive tumors have a poor prognosis. To screen and to identify environmental compounds that perturb the PGC/ERR signaling pathways could provide valuable information for potential therapeutic or preventive measures in the treatment of metabolic disease. For identifying PGC/ERR agonists, PGC/ERR cell line (provided by NTP) has been used to screen LOPAC library.
The PGC/ERR cells were dispensed at 2,000 cells/5 ul/well in 1536-well white plates using a Multidrop dispenser. After the assay plates were incubated at a 37 C/5% CO2 incubator for 6 hours, 23 nL of compounds dissolved in DMSO, positive and negative controls or DMSO only was transferred to the assay plate by a pin tool. The plates were incubated at 37 C for 18 hours. 4 ul/well of One-Glo reagent was added into the assay plates using a Flying Reagent Dispenser. After 30 min incubation at room temperature, the luminescence intensity in the plates was measured using a ViewLux plate reader.
Potency is the fitted concentration of half-maximal effect.

Structure (SMILES)	Potency
C[C@@H]1O[C@H](C[N+](C)(C)C)C[C@H]1O	inactive
S=C(NC1CCCCC1)N1CCC(c2cnc[nH]2)CC1	inactive
COc1ccc2c(c1O)-c1cccc3c1[C@@H](C2)N(C)CC3	inactive
O=P(O)(O)C(Cl)(Cl)P(=O)(O)O	inactive
NCCc1c[nH]c2ccc(O)cc12	inactive
O=[N+]([O-])c1c(Cl)c(Cl)cc(Cl)c1Cl	inactive
CN1CCc2cccc(Cl)c2CC1	inactive
NC(=O)CN1CC(O)CC1=O (stereo not given)	inactive
NCCCP(=O)(O)O	inactive
NCc1cc(=O)[nH]o1	inactive
CNCCc1c[nH]c2ccc(O)cc12	inactive
CC(C)CC(NP(=O)(O)O[C@@H]1O[C@@H](C)[C@H](O)[C@@H](O)[C@H]1O)C(=O)NC(Cc1c[nH]c2ccccc12)C(=O)O (stereo not given in full)	inactive
NC1CCc2cc(O)c(O)cc2C1 (stereo not given)	inactive
O=C(Nc1ccccc1-c1ccc(Cl)cc1)c1cccnc1Cl	inactive
CCCN1CCc2cc(O)cc3c2[C@H]1Cc1ccc(O)c(O)c1-3	inactive
C[N+]1(C)CCC(OC(=O)C(c2ccccc2)c2ccccc2)CC1	inactive
CN(N=O)c1ccc(O)c(O)c1	inactive
CCNC(=O)[C@H]1O[C@@H](n2cnc3c(N)ncnc32)[C@H](O)C1O (stereo not given in full)	0.168 µM (active)
COc1ccc(CNC(=O)/C=C/c2ccc3[nH]cc(CCN(C)C)c3c2)cc1	inactive
C[C@]12N[C@H](Cc3ccccc31)c1ccccc12	inactive

Structure (SMILES)	Potency
CC(C)(O)[C@@H]1[C@H]2OC(=O)[C@@H]1[C@]1(O)C[C@H]3O[C@]34C(=O)O[C@H]2[C@]14C (tested in a mixture with another compound)	inactive
CN1C2CCC1CC(OC(c1ccccc1)c1ccccc1N)C2 (stereo not given)	inactive
NNC(=O)c1ccc(O)cc1	inactive
COc1ccc2c(c1)C13CCCCC1C(C2)N(C)CC3 (stereo not given)	inactive
CC(Cc1ccc(OCC(=O)O)cc1)NCC(O)c1cccc(Cl)c1 (stereo not given)	inactive
CCCCc1ccc(C(=O)O)nc1	inactive
COc1cc(C(O)CN)ccc1O (stereo not given)	inactive
CC(C)Oc1cccnc1N(C)C1CCN(Cc2ccccc2)CC1	inactive
NC(=O)c1ccc(OCC(O)CN2CC=C(c3ccc(F)cc3)CC2)cc1 (stereo not given)	inactive
C[C@H](Cc1ccc2c(c1)OC(C(=O)O)(C(=O)O)O2)NC[C@H](O)c1cccc(Cl)c1	inactive
CN1CCC[C@@H]1Cc1c[nH]c2ccc(Nc3ncccc3[N+](=O)[O-])cc12	inactive
CCOC(=O)c1ncn2c1[C@@H]1CCCN1C(=O)c1cc(OC)ccc1-2	inactive
CCN1C[C@@]2(COC)C3[C@@H](OC)C4[C@H]1C3([C@@H]1C[C@@]3(O)[C@H](OC(=O)c5ccccc5)[C@@H]1[C@]4(OC(C)=O)[C@@H](O)[C@@H]3OC)[C@H](OC)C[C@H]2O	inactive
CN1CC[C@@]2(C)c3cc(OC(=O)Nc4ccccc4)ccc3N(C)[C@@H]12	inactive
O=C(N[C@H]1CN2CCC1CC2)c1ccc(Cl)cc1	inactive
N[C@@]1(C(=O)O)CC[C@@H](C(=O)O)C1	inactive
C=CCN1CCC23c4c5ccc(O)c4O[C@H]2C(=O)CC[C@@]3(O)C1C5 (stereo not given in full)	inactive
CC(N)C(=O)OC(C)(C)Cc1ccc(Cl)cc1 (stereo not given)	inactive
Cc1nccc2c1[nH]c1ccccc12	inactive
OCc1cnc[nH]1	inactive

Source: PubChem BioAssay (Tox21)
